Records with an inconclusive call do not appear. Calls of active or inactive are those of the source. Unless noted, calls come from the whole dose curve; as a rule, active = well fitted curve in the direction sought with a large enough effect in the repeat runs; inconclusive = weak or mixed curves; inactive = no such curve, though single readings can be large; an effect the other way counts as inactive or inconclusive.
Legend:
[1] = qHTS assay to identify small molecule antagonists of the vitamin D receptor (VDR) signaling pathway - cell viability counter screen (AID 743225); note: % is set by controls: 0 for no effect and ±100 for the full control effect; nearly all actives have a fitted effect of over 50% in size
Method in brief: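 Parallel cytotoxicity test: VDR-UAS-bla HEK 293T, 3 nM (final) 1-alpha,25-dihydroxyvitamin D3 with test compound, 16 h, 37C. Endpoint is CellTiter-Glo luminescence in the same wells.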

[2] = qHTS assay to identify small molecule agonists of the NFkB signaling pathway - cell viability counter screen (AID 1159515; calls by dose curve; note: series mostly up to about 61 µM; % is set by controls: 0 for no effect and ±100 for the full control effect; nearly all actives have a fitted effect of over 55% in size)
Method in brief: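 Parallel cytotoxicity counter screen in ME-180 cells carrying an NFkB-response-element beta-lactamase reporter, 2,000 cells/well. Compound exposure lasted 5 hr at 37 C, 5% CO2. Cell viability was quantified by CellTiter-Glo luminescence.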

[3] = qHTS assay to identify small molecule agonists of the endoplasmic reticulum stress response signaling pathway (AID 1159516; active = well fitted activation curve with a large enough effect in the signal ratio in the repeat runs, not every such curve was filed as active; the % refers to the signal ratio; note: % is set by controls: 0 for no effect and ±100 for the full control effect)
Method in brief: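 Using a HeLa line with an ESRE-driven beta-lactamase gene, agonist activity was measured by FRET substrate fluorescence (460 and 530 nm emission) after cells were treated with compounds for 5 hr at 37 C and 5% CO2.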

[4] = qHTS assay to identify small molecule agonists of the endoplasmic reticulum stress response signaling pathway - cell viability counter screen (AID 1159517; calls by dose curve;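 note: HeLa cells carrying an ER stress response element beta-lactamase reporter; series mostly up to about 61 µM; % is set by controls: 0 for no effect and ±100 for the full control effect; nearly all actives have a fitted effect of over 50% in size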)
Method in brief: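 ESRE-bla HeLa cells (1,500/well) were plated overnight at 37 C and exposed to compounds for 5 hr. After the 2 hr beta-lactamase substrate read, CellTiter-Glo went into the same wells, and luminescence was read after 30 min at room temperature.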

[5] = qHTS assay to identify small molecule antagonists of the retinoid-related orphan receptor gamma (ROR-gamma) signaling pathway - cell viability counter screen (AID 1159520); note: % is set by controls: 0 for no effect and ±100 for the full control effect; nearly all actives have a fitted effect of over 50% in size
Method in brief: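 Cytotoxicity was read from cellular ATP (CellTiter-Glo luminescence) after 16 hr at 37 C with 1 uM doxycycline induction. The inducer was added 2 hr after compound transfer to Tet-on ROR gamma CHO cells.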

[6] = target: Nuclear receptor ROR-gamma (Homo sapiens) (UniProt P51449); assay: qHTS assay to identify small molecule antagonists of the retinoid-related orphan receptor gamma (ROR-gamma) signaling pathway (AID 1159521;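 note: CHO cells with doxycycline inducible ROR-gamma driving an RORE luciferase reporter; top concentration of the series differs between compounds; % is set by controls: 0 for no effect and ±100 for the full control effect; nearly all actives have a fitted effect of over 50% in size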)
Method in brief: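 Decreased RORE-driven luciferase luminescence indicates antagonism. Tet-on RORγ CHO cells received compound, then 1 uM final doxycycline 2 h later; signal read after 16 h incubation.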

[7] = qHTS assay to identify small molecule agonists of the AP-1 signaling pathway - cell viability counter screen (AID 1159525; calls by dose curve; note: nearly all actives have a fitted effect of over 55% in size)
Method in brief: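 Intracellular ATP by Cell Titer Glo luminescence (30 min, RT) in the same ME-180 AP-1-bla wells after the 5 h compound exposure at 37 °C. Normalised to tetra n-octyl ammonium bromide and DMSO controls.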

[8] = qHTS assay to identify small molecule agonists of the AP-1 signaling pathway (AID 1159526; calls by dose curve; note: % is set by controls: 0 for no effect and ±100 for the full control effect)
[9] = target: Retinoic acid receptor RXR-alpha (Homo sapiens) (UniProt P19793); assay: qHTS assay to identify small molecule agonists of the RXR signaling pathway (AID 1159527; calls by dose curve; note: % is set by controls: 0 for no effect and ±100 for the full control effect; nearly all actives have a fitted effect of over 35% in size)
Method in brief: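 16 hr incubation of compound-treated RXR-alpha-UAS-bla HEK 293T cells (2% charcoal-stripped FBS, 37 C) preceded a 2 hr room-temperature LiveBLAzer FRET substrate step and blue/green fluorescence measurement.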

[10] = qHTS assay to identify small molecule agonists of the RXR signaling pathway - cell viability counter screen (AID 1159529)
Method in brief: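 In this parallel viability measure, GeneBLAzer RXR-alpha HEK 293T cells (2% charcoal-stripped FBS) were given a 5 hr preincubation, treated with compounds 16 hr at 37 C, and read by CellTiter-Glo luminescence.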

[11] = qHTS assay to identify small molecule antagonists of the retinoid acid receptor (RAR) signaling pathway - cell viability counter screen (AID 1159551); note: % is set by controls: 0 for no effect and ±100 for the full control effect; nearly all actives have a fitted effect of over 35% in size
Method in brief: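 ATP-based viability, C3RL4 cells, 6 h at 37 C with 1 uM final retinol co-added after compound; luminescence read 30 min post CellTiter-Glo, RT.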

[12] = qHTS assay to identify small molecule antagonists of the retinoic acid receptor (RAR) signaling pathway (AID 1159552)
Method in brief: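 C3RL4 RARE-luc cells, overnight plating; retinol 1 uM final added right after compound; 6 hr 37 C; luciferase read at 30 min RT.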

[13] = qHTS assay to identify small molecule agonists of the retinoic acid receptor (RAR) signaling pathway (AID 1159553); note: % is set by controls: 0 for no effect and ±100 for the full control effect
Method in brief: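 Quantitative high-throughput format: the Tox21 10K library was tested on C3RL4 RARE-luciferase cells for 6 hr at 37 C and 5% CO2, with luminescence measured after a 30 min room-temperature reagent step.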

[14] = qHTS assay to identify small molecule antagonists of the estrogen related receptor (ERR) signaling pathway from Tox21 library - cell viability counter screen (AID 1224834); note: % is set by controls: 0 for no effect and ±100 for the full control effect; nearly all actives have a fitted effect of over 30% in size
Method in brief: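 Compounds in DMSO were pinned onto ERR cells that had been incubated for 6 h, and the plates were held at 37 C for 17.5 h. CellTiter-Fluor reagent was then added and fluorescence was measured after 30 min.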

[15] = target: Luciferin 4-monooxygenase (Photinus pyralis) (UniProt P08659); assay: qHTS assay to identify small molecule inhibitors of firefly luciferase (AID 1224835); note: series mostly up to about 120 µM; % is set by controls: 0 for no effect and ±100 for the full control effect; nearly all actives have a fitted effect of over 25% in size
Method in brief: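 Inhibition of purified Photinus luciferase is measured by luminescence. Substrate levels (D-luciferin, ATP) sit at their KM values. Each compound is tested in a concentration series.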

[16] = qHTS assay to identify small molecule agonists of the constitutive androstane receptor (CAR) signaling pathway - cell viability counter screen (AID 1224836); note: series mostly up to about 92 µM; % is set by controls: 0 for no effect and ±100 for the full control effect; nearly all actives have a fitted effect of over 45% in size
Method in brief: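 Using CellTiter-Fluor, viability of HepG2 cells harbouring hCAR and CYP2B6-2.2kb was measured following 23 h incubation with a 15-concentration compound series plus PK11195 (0.75 uM final).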

[17] = qHTS assay to identify small molecule antagonists of the constitutive androstane receptor (CAR) signaling pathway - cell viability counter screen (AID 1224837); note: series mostly up to about 92 µM; % is set by controls: 0 for no effect and ±100 for the full control effect; nearly all actives have a fitted effect of over 45% in size
Method in brief: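 Cells are seeded, rested 4 hr at 37 C/5% CO2, dosed with compound (15-point series) and 50 nM CITCO, incubated a further 23 hr, and then CellTiter-Fluor reagent is added before fluorescence is read. The line is HepG2 with stable hCAR and CYP2B6-2.2kb.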

[18] = target: Nuclear receptor subfamily 1 group I member 3 (Homo sapiens) (UniProt Q14994); assay: qHTS assay to identify small molecule antagonists of the constitutive androstane receptor (CAR) signaling pathway (AID 1224838);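 note: HepG2 cells stably expressing hCAR with CYP2B6 luciferase reporter stimulated by CITCO; % is set by controls: 0 for no effect and ±100 for the full control effect; nearly all actives have a fitted effect of over 40% in size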
Method in brief: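 Luminescence from a CYP2B6-2.2kb promoter reporter in hCAR-expressing HepG2 cells reflects CAR signaling. Cells received compounds at 15 concentrations and 50 nM CITCO (final), then incubated 24 h at 37 C/5% CO2.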

[19] = qHTS assay to identify small molecule antagonists of the estrogen related receptor signaling pathway with the pleiotropic PPARgamma coactivator (PGC) from Tox21 10K library - cell viability counter screen (AID 1224840; active = well fitted cell-killing curve with a large enough effect in the repeat runs, not every such curve was filed as active; note: % is set by controls: 0 for no effect and ±100 for the full control effect; nearly all actives have a fitted effect of over 40% in size)
Method in brief: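 Cell viability is measured by CellTiter-Fluor fluorescence in PGC/ERR cells that receive compounds after a 6-hour attachment period and are then incubated 17.5 hours at 37 C.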

[20] = target: Nuclear receptor subfamily 1 group I member 3 (Homo sapiens) (UniProt Q14994); assay: qHTS assay to identify small molecule agonists of the constitutive androstane receptor (CAR) signaling pathway (AID 1224839);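 note: HepG2 cells stably carrying human CAR and a CYP2B6 luciferase reporter; series mostly up to about 92 µM; % is set by controls: 0 for no effect and ±100 for the full control effect; nearly all actives have a fitted effect of over 15% in size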
Method in brief: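 Double-stable HepG2 cells (hCAR, CYP2B6-2.2kb) seeded 4 h before compound addition. Exposure 24 h with 0.75 uM PK11195 final. Luciferase detected by ONE-Glo.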

Nuclear receptor subfamily 1 group I member 3 (Homo sapiens), sequence (Q14994 whole entry, looked up): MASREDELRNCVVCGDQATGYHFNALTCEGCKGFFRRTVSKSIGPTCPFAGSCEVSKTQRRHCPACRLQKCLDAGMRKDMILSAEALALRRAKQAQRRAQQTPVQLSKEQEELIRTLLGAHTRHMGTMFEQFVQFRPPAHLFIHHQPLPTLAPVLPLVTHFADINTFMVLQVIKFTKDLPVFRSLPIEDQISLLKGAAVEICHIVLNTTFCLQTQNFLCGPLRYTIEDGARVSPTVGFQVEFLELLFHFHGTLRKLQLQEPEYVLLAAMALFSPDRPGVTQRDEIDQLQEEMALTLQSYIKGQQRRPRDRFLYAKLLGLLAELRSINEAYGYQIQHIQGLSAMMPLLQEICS
Luciferin 4-monooxygenase (Photinus pyralis), sequence (P08659 whole entry, looked up): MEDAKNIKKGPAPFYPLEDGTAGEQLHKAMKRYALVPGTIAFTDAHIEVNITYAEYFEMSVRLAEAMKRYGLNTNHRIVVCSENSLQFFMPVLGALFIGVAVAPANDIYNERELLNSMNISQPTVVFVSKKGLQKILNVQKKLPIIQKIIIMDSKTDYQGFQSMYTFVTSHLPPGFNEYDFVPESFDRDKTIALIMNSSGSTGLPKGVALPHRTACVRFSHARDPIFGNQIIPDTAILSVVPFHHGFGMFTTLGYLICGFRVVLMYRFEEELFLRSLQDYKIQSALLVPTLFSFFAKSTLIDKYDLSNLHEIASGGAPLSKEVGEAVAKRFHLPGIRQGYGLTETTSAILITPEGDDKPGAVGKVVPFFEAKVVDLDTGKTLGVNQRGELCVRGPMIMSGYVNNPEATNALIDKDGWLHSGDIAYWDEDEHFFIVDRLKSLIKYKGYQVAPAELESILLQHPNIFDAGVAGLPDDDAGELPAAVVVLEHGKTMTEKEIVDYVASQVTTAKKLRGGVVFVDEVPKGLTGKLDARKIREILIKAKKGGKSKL
Retinoic acid receptor RXR-alpha (Homo sapiens), sequence (P19793 whole entry, looked up): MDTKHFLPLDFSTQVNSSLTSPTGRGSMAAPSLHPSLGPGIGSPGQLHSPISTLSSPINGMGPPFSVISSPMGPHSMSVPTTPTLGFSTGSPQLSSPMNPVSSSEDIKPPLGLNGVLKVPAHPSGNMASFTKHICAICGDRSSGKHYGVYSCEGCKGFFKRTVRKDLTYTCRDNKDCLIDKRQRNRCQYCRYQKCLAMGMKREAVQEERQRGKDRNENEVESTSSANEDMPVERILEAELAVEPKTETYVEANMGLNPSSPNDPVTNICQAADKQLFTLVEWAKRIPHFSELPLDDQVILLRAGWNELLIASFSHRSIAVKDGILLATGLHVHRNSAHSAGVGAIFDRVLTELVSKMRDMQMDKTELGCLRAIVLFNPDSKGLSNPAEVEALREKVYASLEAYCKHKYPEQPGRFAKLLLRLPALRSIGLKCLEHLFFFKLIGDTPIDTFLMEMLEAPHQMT

COC(=O)c1cc(Cl)c(NC(C)=O)cc1OC
inactive: outcome [1] | outcome [2] | Potency [3] | outcome [4] | outcome [5] | outcome [6] | outcome [7] | Potency [8] | Potency [9] | Potency [10] | outcome [11] | outcome [12] | Potency [13] | outcome [14] | Potency [15] | outcome [16] | outcome [17] | outcome [18] | outcome [19]

COC(=O)N/N=C/c1c[n+]([O-])c2ccccc2[n+]1[O-]
inactive: outcome [1] | outcome [2] | Potency [3] | outcome [4] | outcome [5] | outcome [6] | outcome [7] | Potency [8] | Potency [9] | Potency [10] | outcome [11] | outcome [12] | Potency [13] | outcome [14] | Potency [15] | outcome [16] | outcome [17] | outcome [18] | outcome [19]

C=CCON/C(CCC)=C1\C(=O)CC(C)(C)C(C(=O)OC)=C1O
inactive: outcome [1] | outcome [2] | Potency [3] | outcome [4] | outcome [5] | outcome [6] | outcome [7] | Potency [8] | Potency [9] | Potency [10] | outcome [11] | outcome [12] | Potency [13] | outcome [14] | Potency [15] | outcome [16] | outcome [17] | outcome [18] | Potency [20] | outcome [19]

CC(=O)OC/C=C(/C)CCC=C(C)C
inactive: outcome [1] | outcome [2] | Potency [3] | outcome [4] | outcome [5] | outcome [6] | outcome [7] | Potency [8] | Potency [9] | Potency [10] | outcome [11] | outcome [12] | Potency [13] | outcome [14] | Potency [15] | outcome [16] | outcome [17] | outcome [18] | Potency [20] | outcome [19]

CNC(C)=O
inactive: outcome [1] | outcome [2] | Potency [3] | outcome [4] | outcome [5] | outcome [6] | outcome [7] | Potency [8] | Potency [9] | Potency [10] | outcome [11] | outcome [12] | Potency [13] | outcome [14] | Potency [15] | outcome [16] | outcome [17] | outcome [18] | Potency [20] | outcome [19]

CO/N=C(\C(=O)O)c1csc(NC(=O)CCl)n1
inactive: outcome [1] | outcome [2] | Potency [3] | outcome [4] | outcome [5] | outcome [6] | outcome [7] | Potency [8] | Potency [9] | Potency [10] | outcome [11] | outcome [12] | Potency [13] | outcome [14] | Potency [15] | outcome [16] | outcome [17] | outcome [18] | Potency [20] | outcome [19]

COc1cnc(NS(=O)(=O)c2ccc(N)cc2)nc1
inactive: outcome [1] | outcome [2] | Potency [3] | outcome [4] | outcome [5] | outcome [6] | outcome [7] | Potency [8] | Potency [9] | Potency [10] | outcome [11] | outcome [12] | Potency [13] | outcome [14] | Potency [15] | outcome [16] | outcome [17] | Potency [20] | outcome [19]

NNC(=O)OCc1ccccc1
inactive: outcome [2] | Potency [3] | outcome [4] | outcome [5] | outcome [6] | outcome [7] | Potency [8] | Potency [9] | Potency [10] | outcome [11] | outcome [12] | Potency [13] | outcome [14] | Potency [15] | outcome [16] | outcome [17] | outcome [19]

CCCCCCCCCCCCCCCCN(C)C
inactive: activity, negative = cytotoxic [2] -0.303% [at 6.95 µM] | activation [3] 0.0292% [at 6.95 µM] | activity change, negative = cytotoxicity [4] -14.5% [at 6.95 µM] | activity, negative = cytotoxicity [5] 7.06% [at 8.39 µM] | activity change, negative = inhibition [6] 0.397% [at 8.39 µM] | viability change, negative = cytotoxic [7] 0.637% [at 6.97 µM] | activation [8] -6.44% [at 6.97 µM] | activation [9] 8.03% [at 6.98 µM] | activity change, negative = cytotoxicity [10] 1.35% [at 6.97 µM] | activity change, negative = cytotoxicity [11] 0.211% [at 8.39 µM] | activity, negative = inhibition [12] 3.34% [at 8.39 µM] | activation [13] -0.996% [at 8.36 µM] | viability change, negative = cytotoxic [14] 0.965% [at 8.39 µM] | activity change, negative = inhibition [15] 3.25% [at 10.5 µM] | viability change, negative = cytotoxic [16] 4.94% [at 8.39 µM] | activity change, negative = cytotoxicity [17] 4.91% [at 8.39 µM] | viability change, negative = cytotoxic [19] 6.95% [at 8.39 µM]

O=C(O)Cc1ccccc1Oc1ccc(Cl)cc1Cl
inactive: outcome [2] | Potency [3] | outcome [4] | outcome [5] | outcome [6] | outcome [7] | Potency [8] | Potency [9] | Potency [10] | outcome [11] | outcome [12] | Potency [13] | outcome [14] | Potency [15] | outcome [16] | outcome [17] | outcome [19]

C=CC(=O)CC
inactive: outcome [2] | Potency [3] | outcome [4] | outcome [5] | outcome [6] | outcome [7] | Potency [8] | Potency [9] | Potency [10] | outcome [11] | outcome [12] | Potency [13] | outcome [14] | Potency [15] | outcome [16] | outcome [17] | outcome [19]

O=C1c2ccccc2C(=O)N1CO
inactive: outcome [1] | outcome [2] | Potency [3] | outcome [4] | outcome [5] | outcome [6] | outcome [7] | Potency [8] | Potency [9] | Potency [10] | outcome [11] | outcome [12] | Potency [13] | outcome [14] | Potency [15] | outcome [16] | outcome [17] | Potency [20] | outcome [19]

CC(=O)OCC(=O)[C@@]1(O)CC[C@H]2[C@@H]3CCC4=CC(=O)C=C[C@]4(C)[C@H]3[C@@H](O)C[C@@]21C
inactive: outcome [2] | Potency [3] | outcome [4] | outcome [5] | outcome [6] | outcome [7] | Potency [8] | Potency [9] | Potency [10] | outcome [11] | outcome [12] | Potency [13] | outcome [14] | Potency [15] | outcome [16] | outcome [17] | outcome [19]

CCCCC(CC)CCC(CC(C)C)OS(=O)(=O)O (stereo not given)
inactive: outcome [1] | outcome [2] | Potency [3] | outcome [4] | outcome [5] | outcome [6] | outcome [7] | Potency [8] | Potency [9] | Potency [10] | outcome [11] | outcome [12] | Potency [13] | outcome [14] | Potency [15] | outcome [16] | outcome [17] | Potency [20] | outcome [19]
